Shown are actives, neighbours in structure and some others; about 3% of the full set was active somewhere.
Tau fibril FP: blocks human tau fibril formation measured by polarization; hit rate 0.39% among 280,000; P10636; K18 P301L tau heparin fibrillization, Alexa594 FP, 6 h; Potency, µM (highest dose often 57.7 µM), for inactives: at the top dose activity, negative = inhibition, usual class: inhibitors; also: potency is read from the fitted curve at half-maximal effect; nearly all actives have a fitted effect of over 55% in size
Target sequence (P10636 561-689 P618L limits assumed): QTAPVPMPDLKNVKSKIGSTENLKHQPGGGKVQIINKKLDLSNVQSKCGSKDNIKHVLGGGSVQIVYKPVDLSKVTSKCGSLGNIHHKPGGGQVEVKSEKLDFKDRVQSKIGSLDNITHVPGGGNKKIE
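Human tau K18 […] P301L fragment, 15 uM unlabeled plus 0.24 uM Alexa 594-labeled tau (final), with compound and 20 uM heparin in 100 mM sodium acetate pH 7; 6 hr at 37 C, then Alexa 594 FP read.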
Tau ThT inhib: inhibitors of human tau fibril formation, thioflavin T binding. P10636. recombinant tau K18 P301L, heparin-induced fibrillization, ThT fluorescence. Potency, µM (series often up to 57.4 µM), without a hit: at the highest dose activity, negative = inhibition, usual class: inhibitors. hit rate 2.1% among 270,000. AID 1460; also: potency is read from the fitted curve at half-maximal effect; nearly all actives have a fitted effect of over 55% in size
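ThT emission at 510 nm, taken 1 hr after adding 30 uM dye, quantifies aggregates formed when 20 uM heparin acts on human tau K18 P301L for 6 hr at 37 C.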
KDM4E inh: JMJD2E (human) inhibition | JMJD2E catalytic domain, FDH-coupled NADH fluorescence (FDH is formaldehyde dehydrogenase) | B2RXH2 | Potency, µM (doses to about 57.1 µM), without a hit: at the top dose activity change, negative = inhibition, most hits filed as inhibitors | hit rate 1.6% among 230,000; active = well fitted inhibition curve with a large enough effect, not every such curve was filed as active; inconclusive = small, poorly fitted or top-dose-only effect, or another doubt; inactive = no such curve, though single readings can be large or run the other way;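 also: potency is read from the fitted curve at half-maximal effect; 0% = wells with enzyme and -100% = buffer wells without enzyme; nearly all actives have a fitted effect of over 50% in size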
Target sequence (B2RXH2 1-337 limits assumed): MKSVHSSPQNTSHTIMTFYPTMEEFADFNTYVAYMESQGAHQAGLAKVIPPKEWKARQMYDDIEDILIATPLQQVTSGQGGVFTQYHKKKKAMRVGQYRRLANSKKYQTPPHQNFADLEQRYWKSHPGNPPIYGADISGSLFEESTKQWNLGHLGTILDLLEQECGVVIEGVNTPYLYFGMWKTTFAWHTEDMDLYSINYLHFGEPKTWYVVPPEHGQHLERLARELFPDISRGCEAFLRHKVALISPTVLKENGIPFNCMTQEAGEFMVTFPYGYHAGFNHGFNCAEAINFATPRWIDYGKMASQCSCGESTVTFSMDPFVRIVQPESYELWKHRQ
Coupling enz: coupling enzyme interference in Giardia aldolase counter-screen; coupling enzyme system counterscreen, AmpLite Red fluorescence; activity change, negative = inhibition, % at 58.2 µM, hits read low; hit rate 0.67% among 290,000; in the data active = activity change below about -30%
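Activity here indicates interference with the coupling reaction, not aldolase inhibition. Compounds at 57.5 uM final met coupling enzymes for 10 min at RT; substrate and AmpLite Red detection followed, with a 525/598 nm fluorescence read after 20 min.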
Tau fluor counter: counter-screen for tau fibril formation inhibitors. tau K18 P301L Alexa594 fluorescence, heparin fibrillization. Potency, µM (titrated, usually from 57.7 µM), inactives show at the top dose activity change, negative = decrease. hit rate 0.93% among 280,000. AID 1463; also: potency is read from the fitted curve at half-maximal effect; nearly all actives have a fitted effect of over 55% in size
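Human tau K18 P301L (15 uM unlabeled, 0.24 uM Alexa 594-labeled) in 100 mM sodium acetate pH 7 with 20 uM heparin, 6 hr at 37 C. ThT 30 uM added, 1 hr ambient; Alexa 594 FP and total fluorescence read at 555/632 nm.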
* marks the source's active call; other numbers are inactive results; u = inconclusive; x = no result shown; ! = a repeat was not active; [ ] = another dose, or the depositor's remark. Unless noted, calls follow the shape of the dose curve; as a rule, active = well fitted curve in the direction sought with a large enough effect; inconclusive = small, poorly fitted or top-dose-only effect, or another doubt; inactive = no such curve, though single readings can be large; an effect the other way counts as inactive or inconclusive. Unless noted, % is scaled to controls: 0 for no effect and ±100 for the full control effect.

SMILES | Tau fibril FP | Tau ThT inhib | KDM4E inh | Coupling enz | Tau fluor counter
COc1cccc(NC(=O)CNC(=O)Cn2c(C)cc3ccccc3c2=O)c1 | -9% | -9% | x | x | -12%
CCOP(=O)(OCC)C(NC(=O)c1cc([N+](=O)[O-])cc([N+](=O)[O-])c1)C(F)(F)F (stereo unspecified) | u | 25µM* | -7% | 0 | u
CCCCN(CC)CCNC(=O)Cn1cc2c(n1)-c1c(oc(C(=O)N3CCCC3)c1C)CC2 | 4% | -2% | x | -31* | -1%
COc1ccc(CNC(=O)CCc2cn(C)c3ccccc23)cc1 | 5% | -2% | x | x | -9%
O=C1NCCCC1C(=O)N/N=C/c1cc([N+](=O)[O-])ccc1O (stereo unspecified) | 4% | -14% | 10µM* | -2 | -2%
CC(=O)Nc1ccc(S(=O)(=O)Nc2ccc(N3CCOCC3)cc2)cc1 | 8% | -4% | 4% | -1 | 1%
COc1ccc(OC)c(-c2c3cc(O)c(=O)cc-3oc3cc(O)c(O)cc23)c1 | 16µM* | 3.2µM* | 11µM* | -53* | u
COc1cccc(OC)c1C1=Nn2c(nnc2-c2ccccc2C)SC1 | x | x | x | 0 | x
Cc1ccc2c(c1)nc(SCC(O)c1ccc(Br)cc1)n2C (stereo unspecified) | -9% | u | x | x | -22%
COC(=O)c1cccc(Nc2cc(C)nc(-c3ccccc3O)n2)c1 | 11µM* | u | 29% | -3 | u
Cc1cc(=O)[nH]c(N/N=C/C2=C(N3CCOCC3)C(=C\c3ccc(Cl)cc3)/CC2)n1 | 2% | 22µM* | 28µM* | 1 | -14%
Cc1cc2nc3c(=O)n(CCc4ccccc4)c(=O)[nH]c3nc2cc1N | u | x | 32µM* | -22 | 8.9µM*[quencher]
N[C@H](C(=O)O)[C@H]1C[C@H]1C(=O)O | 9% | 2% | x | x | 0%
CCOc1ccc(NC(=O)C2CCN(C(=O)N3CC(C)Oc4ccc(Cl)cc43)CC2)cc1 (stereo unspecified) | -11% | u | x | x | u
O=C1NC(=S)S/C1=C\c1cc2ccccc2nc1N1CCCCC1 | 7% | 14µM* | -15% | 14 | u
CSc1ccc(C2C(C#N)=C(N)Oc3c2ccc(=O)c2c(C)oc(C)c32)cc1 (stereo unspecified) | u | 25µM* | u | -36* | u
CC(=O)Nc1cccc(-c2csc(Nc3ncccn3)n2)c1 | -1% | u | 3% | 1 | -20%
Cc1ccc(O)c(-c2ccnc3cc(-c4ccc(Cl)cc4)nn23)c1 | 32µM* | 5% | x | x | u
CC(=O)Nc1scc(C)c1-c1nc2ccccc2s1 | -11% | u | -2% | -2 | -23%
CN(C)c1ccc(-c2c(C3C4C=CCCC4(C)C(=O)N3Cc3ccccc3)ccc3ccccc23)cc1 (stereo unspecified) | x | x | x | -3 | x
O=S(=O)(/N=C/c1c(O)ccc2ccccc12)c1ccccc1 | x | x | x | -36* | x
COc1ccc(S(=O)(=O)Nc2cccc(-c3ccc(N4CCC(C)CC4)nn3)c2)cc1OC | -7% | 0% | x | x | u
CCSc1nn(CC(=O)Nc2cccc(CC)c2)c(N)c1S(=O)(=O)c1ccccc1 | u | -7% | x | x | 18µM*[quencher]
O=C(N/N=C/c1cc([N+](=O)[O-])ccc1O)c1ccncc1 | 11% | u | 10µM* | -7 | -9%
O=C(/C=C/c1cccs1)c1ccc(NC(=O)c2cccc(Br)c2)cc1 | u | 7.1µM* | 2% | 0 | u
SMILES | Tau fibril FP | Tau ThT inhib | KDM4E inh | Coupling enz | Tau fluor counter
Cc1nn(Cc2ccccc2)c(C)c1/C=N/NC(=O)CNc1cccc(C(F)(F)F)c1 | -4% | -7% | -13% | -2 | u
CCN(CC)c1ccc(NC2CC(=O)N(CCc3ccc(OC)cc3)C2=O)cc1 (stereo unspecified) | u | 11µM* | 13µM* | -25 | u
COC(=O)c1ccc(COc2ccc(/C=N/Nc3cccc(C(=O)O)c3)cc2)cc1 | -3% | 16µM* | -29% | 3 | u
Cc1ccc(S(=O)(=O)NCCc2cn3ccsc3n2)cc1 | 9% | 2% | x | x | 2%
CC1(C)CC(=O)c2c(oc3cc(O)c(O)cc23)C1 | u | 28µM* | 13µM* | -62*! | u
COc1ccc(S(=O)(=O)N(CC(=O)NC(C)c2ccccc2)c2ccc(C)cc2)cc1OC (stereo unspecified) | -3% | -17% | x | x | -18%
COc1ccc(C(=O)N/N=C(\C)c2ccc3c(c2)C2C=CCC2C(c2ccccc2)N3)cc1 (stereo unspecified) | -4% | 13µM* | 20µM* | -9 | u
Nc1ncnc(N)c1N=Nc1ccccc1 | x | x | x | 2 | x
NCCCCCc1cnc[nH]1 | 3% | -4% | x | 3 | 1%
CSCC[C@H](NC(=O)[C@H](CC(C)C)NC(=O)CNC(=O)[C@H](Cc1ccc(O)cc1)NC(=O)[C@H](Cc1ccccc1)NC(=O)[C@H](CCCCN)NC(=O)[C@H](CC(N)=O)NC(=O)[C@@H]1CCCN1C(=O)[C@H](CC(=O)O)NC(=O)[C@H](C)NC(=O)[C@@H]1CCC(=O)N1)C(N)=O | x | x | x | 0 | x
CCCN1C(=O)S/C(=C\c2ccc(N3CCOCC3)cc2C)C1=O | 3% | u | 2% | -3 | -27%
CCOC(=O)c1cc(NC(=O)Nc2ccccc2Cl)c(C)nc1C | u | 8% | -14% | 1 | -22%
Cn1c(/C=C(\C#N)C(N)=S)ccc1-c1ccc(Br)cc1 | 4% | 1µM* | 2% | 0 | -28%
Oc1ccc(CNc2ccccc2)c2cccnc12 | 3% | u | 8.9µM* | -7 | -20%
COC(=O)c1c(-c2cccs2)csc1NC(=O)c1cc(OC)cc(OC)c1 | u | u | x | x | -29%
Cc1ccc2nc(-c3ccccc3O)c(Nc3ccc4c(c3)OCCO4)n2c1 | 10% | u | u | -2 | 7.1µM*[quencher]
O=C(CCCn1c(=O)c2cccn2c2ccccc21)NCCc1ccc(Cl)cc1 | 2% | u | x | x | -18%
Cc1ccc(CNC(=O)c2cccn2-c2nnc(N3CCCCC3)s2)cc1 | -1% | -4% | x | x | -15%
CN=Cc1sc2ccccc2c1O | 0% | -17% | u | 4 | -11%
Cc1ccccc1NS(=O)(=O)c1ccc2[nH]cc(C(=O)NC3CCCCC3)c(=O)c2c1 | 28µM* | 8% | x | x | u
COc1cc(/C=N/Nc2nncn2N)ccc1OCc1c(C)no[n+]1[O-] | u | u | 0.5µM* | -38* | -19%
CCN(CC)CCCNC(=O)c1c(C)oc2ncn(CC(C)C)c(=O)c12 | -10% | 2% | x | x | 1%
N#CC1(C#N)COC23CCCCC2C1(C#N)C(=N)O3 (stereo unspecified) | 3% | 2% | u | -14 | 2%
